What all share (experiment): PBM binding z-score (relative to random genomic background probes); higher = stronger binding; sequences stand for … in GC…GCGATTGACAGCGTAGAATGAAGG
The subject of assay [1] is FXR:RXRa (NR concentration 270 nM, RXRa partner concentration 90 nM). Put shortly:
(§1)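 Binding z-scores take random background probes as their reference. They come from custom Agilent 4×180K protein-binding microarrays incubated 1 h with ligand-free nuclear receptor dimers, with antibodies against each partner (one per run) detecting binding. Scanned fluorescence was regression-normalized.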

Assay [2] concerns LXRa:RXRa (NR concentration 270 nM, RXRa partner concentration 90 nM). In outline:
as §1

For assay [3], the system named is LXRa homodimer (NR concentration 270 nM). In outline:
as §1

Assay [4] relates to LXRb:RXRa (NR concentration 270 nM, RXRa partner concentration 90 nM). In outline: as §1
Assay [5] deals with LXRb homodimer (NR concentration 270 nM). Put shortly:
as §1

Assay [6] concerns PPARa:RXRa (NR concentration 270 nM, RXRa partner concentration 90 nM). In outline: as §1
Assay [7] concerns PPARg:RXRa (NR concentration 180 nM, RXRa partner concentration 90 nM). In outline: as §1
Assay [8] has as its system PPARg:RXRa 270nM:90nM, anti-RXR (NR concentration 270 nM, RXRa partner concentration 90 nM). Put shortly:
as §1

Assay [9] concerns PPARg:RXRa 30nM:10nM, anti-RXR (NR concentration 30 nM, RXRa partner concentration 10 nM). In outline: as §1
Assay [10] relates to PPARg:RXRa 90nM:30nM, anti-RXR (NR concentration 90 nM, RXRa partner concentration 30 nM). In outline: as §1
The test system of assay [11] is PPARg:RXRa DBDmut IVT, anti-RXR (DBD mutation: RXRa K156A/R161A, NR concentration 270 nM, RXRa partner concentration 90 nM). Put shortly:
as §1

Assay [12] concerns PPARg:RXRa IVT, anti-PPARg (NR concentration 270 nM, RXRa partner concentration 90 nM). In outline: as §1
The test system of assay [13] is PPARg DBDmut:RXRa IVT, anti-PPARg (DBD mutation: PPARg1 K132A/R137A, NR concentration 270 nM, RXRa partner concentration 90 nM). Put shortly: as §1
Assay [14] has as its system PPARg DBDmut IVT, anti-PPARg (DBD mutation: PPARg1 K132A/R137A, NR concentration 270 nM). In outline:
as §1

Assay [15] relates to PPARg homodimer (NR concentration 180 nM). Put shortly: as §1
In assay [16] the test system is PXR:RXRa (NR concentration 270 nM, RXRa partner concentration 90 nM). Put shortly: as §1
In assay [17] the test system is PXR homodimer (NR concentration 270 nM). Put shortly: as §1
The subject of assay [18] is RARa:RXR (NR concentration 270 nM, RXRa partner concentration 90 nM). Put shortly:
as §1

Assay [19] has as its system RARa homodimer (NR concentration 270 nM). In outline: as §1
The test system of assay [20] is RARb:RXRa (NR concentration 270 nM, RXRa partner concentration 90 nM). In outline: as §1

As for TCTGCTAGCTCAACGATGGTCAGCTAATCTGCTA, the PBM binding z-score was -0.518 in [1]; -0.557 in [2]; -0.771 in assay [3]; -1 in assay [4]; -1.03 in [5]; -0.335 in assay [6]. Further, the PBM binding z-score in assay [7] is -0.32; in assay [8] it was 0.116; in [9] it was 1.25; in [10], 0.838; in [11] it was 0.317; in [12] it was -0.338. For the same sequence, the PBM binding z-score is -0.717 in assay [13]; -0.143 in assay [14]; -1.44 in assay [15]; -0.381 in assay [16]; -0.501 in assay [17]; -0.407 in [18]. Also, the PBM binding z-score was -1.12 in [19] and -0.267 in [20].

For CAGCCTAGGTCAGGGCTAGTATAGGAGGAACGTT, the PBM binding z-score is 1.42 in assay [1]; 0.697 in assay [2]; -0.359 in [3]; 0.186 in [4]; -1.36 in assay [5]; 1.99 in assay [6]. The PBM binding z-score in [7] is 0.77; in [8], 0.899; in [9] it was -0.0707; in assay [10], 0.264; in [11], 1.32; in assay [12], 1.55. For the same sequence, the PBM binding z-score in assay [13] is -1.23; in assay [14], -0.952; in assay [15], 0.47; in [16], 0.176; in assay [17] it was -0.363; in assay [18], 1.08. Further, the values for the PBM binding z-score in [19] and in assay [20] were -0.159 and 3.41, respectively.

For CTCGAAAGGTAGGTTGAGGTGAGTATACGGATAA, the PBM binding z-score was 0.719 in [1]; -0.128 in assay [2]; -0.2 in [3]; -0.0661 in assay [4]; -0.508 in assay [5]; 0.424 in assay [6]. Besides, the PBM binding z-score is 0.0538 in assay [7]; 0.173 in [8]; 0.0647 in [9]; 0.104 in assay [10]; -0.151 in assay [11]; 0.611 in [12]. Moreover, the PBM binding z-score was 0.405 in assay [13]; 0.253 in [14]; 0.0947 in [15]; 0.293 in [16]; -0.116 in assay [17]; 0.461 in assay [18]. Moreover, the values for the PBM binding z-score in assay [19] and in assay [20] were -0.0281 and 0.475, respectively.

For GCTAGCAGGCCATTTGGGTCCCTCAATGACGGGC, the PBM binding z-score in assay [1] is -0.228; in assay [2], -0.686; in [3], -0.879; in [4], -1.21; in assay [5], -1.22; in assay [6], -0.512. Also, the PBM binding z-score was -0.133 in [7]; -0.261 in assay [8]; -0.743 in assay [9]; -0.708 in assay [10]; -0.0266 in assay [11]; -0.343 in assay [12]. For the same sequence, the PBM binding z-score in assay [13] is -1.53; in [14] it was -1.41; in assay [15] it was -1.41; in assay [16], -0.687; in assay [17] it was -1.15; in assay [18], -0.731. In addition, the PBM binding z-score in assay [19] was -1.25; in [20], -0.116.

Turning to CGAACTAGGTCAGAACAGGGCAGTGAAGGATGAT, the PBM binding z-score in [1] was 1.43; in [2], 0.861; in assay [3] it was -0.154; in assay [4], 0.436; in assay [5] it was -0.443; in [6], 3.09. The PBM binding z-score in [7] came out at 5.03; in assay [8], 4.3; in assay [9], 1.73; in assay [10] it was 3.33; in assay [11], 7.23; in assay [12] it was 7.22. Also, the PBM binding z-score in assay [13] is 1.72; in [14], -0.191; in [15] it was 1.19; in assay [16], 1.26; in [17] it was 0.00717; in assay [18], 0.81. The PBM binding z-score stood at 0.0682 in assay [19] and 3.15 in [20].

With ACTATTAGTTGCGACGAGGGCAACCGATAGGTTG, the PBM binding z-score in assay [1] was 0.025; in assay [2] it was -0.176; in assay [3], -0.51; in [4], -0.131; in [5] it was -0.0376; in assay [6], 0.201. Besides, the PBM binding z-score was 0.576 in [7]; 0.00262 in [8]; -0.168 in [9]; 0.0381 in assay [10]; -0.375 in assay [11]; 0.286 in assay [12]. The PBM binding z-score in assay [13] is 0.385; in assay [14] it was 0.517; in assay [15], 0.166; in assay [16], 0.401; in assay [17], -0.0266; in assay [18], 0.277. The PBM binding z-score came out at 0.0553 in [19] and 0.852 in assay [20].

As for TCTCGGAGGCCACGAAGGTCAGAGCTTTCCAGAG, the PBM binding z-score in assay [1] is 0.966; in assay [2] it was 1.34; in assay [3], -0.257; in [4], 1.25; in assay [5], -1.36; in [6], 2.21. The PBM binding z-score in [7] worked out at 0.256; in assay [8], 1.82; in assay [9], 1.63; in assay [10], 1.54; in assay [11] it was 1.55; in [12], 1.81. The PBM binding z-score in assay [13] is -1.16; in [14] it was -1.03; in assay [15] it was 0.239; in [16], 2.19; in [17] it was 0.613; in assay [18] it was 2.29. Moreover, the PBM binding z-score in [19] was -1.17; in assay [20], 3.38.
